Bioassay records as filed in PubChem.
This is a sample that favours compounds with a hit; in the whole collection about 2.5% have one here.
Pol eta inh-1 – qHTS for Inhibitors of Polymerase Eta | recombinant Pol eta, fluorescent DNA replication assay | Potency, µM (titrated, usually from 114 µM), for the others: at the top dose activity change, negative = inhibition, usual class: inhibitors | 390,000 tested, 1.2% active | AID 588591, 2011; further: potency means the concentration at half of the fitted maximal effect; on the % scale 0 is the no-effect control and ±100 the full control effect
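Pol eta at 10 nM preincubated with compounds 15 min at room temperature; reaction started with fluorescent substrate (50 nM final) and read kinetically at 0 and 10 min.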
POLB inh – qHTS Assay for Inhibitors of DNA Polymerase Beta; P06746; Pol beta primer extension/strand displacement, fluorescence kinetic; Potency, µM (top dose mostly 114 µM), for the others: top-dose activity change, negative = inhibition, actives largely listed as inhibitors; 340,000 tested, 1.3% active; AID 485314, 2010; further: potency means the concentration at half of the fitted maximal effect; on the % scale 0 is the no-effect control and ±100 the full control effect
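Enzyme-only controls used 10 nM Pol beta; buffer lacking enzyme served as negative control. Compound preincubated 15 min, then 50 nM substrate added; 0 and 10 min reads at room temperature.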
POLI inh – qHTS for Inhibitors of Polymerase Iota; DNA polymerase iota (Homo sapiens), Q9UNA4; Potency, µM (titrated, usually from 115 µM), inactives show at the highest dose activity, negative = inhibition, most hits filed as inhibitors; Pol iota fluorescent replication assay, 10 min; 390,000 tested, 1% active; further: potency means the concentration at half of the fitted maximal effect
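Pol iota at 10 nM preincubated 15 min with compounds at room temperature; reaction started with fluorescent substrate, 50 nM final. Fluorescence read kinetically at 0 and 10 min; buffer-only wells as negative control.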
L3MBTL1 block – qHTS Assay for the Inhibitors of L3MBTL1. 230,000 tested, 0.66% active. AlphaScreen L3MBTL1–H3K9me1 peptide binding. Potency, µM (top dose mostly 57.1 µM), without a hit: at the top dose activity, negative = inhibition, actives largely listed as inhibitors. AID 485360, 2010; further: potency means the concentration at half of the fitted maximal effect; on the % scale 0 is the no-effect control and ±100 the full control effect; nearly all actives have a fitted effect of over 60% in size
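AlphaScreen assay: L3MBTL1 (50 nM final) was preincubated 30 min at room temperature with biotinylated H3(1-15)K9me1 peptide (75 nM final), then 30 min with library compounds; streptavidin donor and nickel chelate acceptor beads (10 ug/mL final) added, 30 min dark.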
Pol kappa inh-1 – qHTS for Inhibitors of Polymerase Kappa; DNA polymerase kappa (Homo sapiens), Q9UBT6; purified Pol kappa, fluorescent DNA synthesis assay, 10 min; Potency, µM (highest dose often 107 µM), without a hit: top-dose activity, negative = inhibition, hits mostly inhibitors; 400,000 tested, 0.53% active; AID 588579, 2011; further: potency means the concentration at half of the fitted maximal effect; on the % scale 0 is the no-effect control and ±100 the full control effect
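10 nM Pol kappa preincubated 15 min at room temperature with compounds, then reaction started with substrate at 50 nM final. Fluorescence read kinetically at 0 and 10 min; buffer-only wells served as negative control.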
APE1 inh – qHTS Assay for Inhibitors of the Human Apurinic/apyrimidinic Endonuclease 1 (APE1); DNA repair nuclease/redox regulator APEX1 (Homo sapiens), P27695; recombinant APE1, TAMRA/BHQ-2 abasic DNA cleavage fluorescence; Potency, µM (doses to about 65.8 µM), for inactives: at the top dose activity change, negative = inhibition, actives largely listed as inhibitors; 350,000 tested, 0.35% active; AID 2517, 2012;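 further: potency means the concentration at half of the fitted maximal effect; plate controls were vehicle for no effect and reference inhibitor for full effect; nearly all actives have a fitted effect of over 55% in size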
Target sequence (P27695 whole entry, looked up): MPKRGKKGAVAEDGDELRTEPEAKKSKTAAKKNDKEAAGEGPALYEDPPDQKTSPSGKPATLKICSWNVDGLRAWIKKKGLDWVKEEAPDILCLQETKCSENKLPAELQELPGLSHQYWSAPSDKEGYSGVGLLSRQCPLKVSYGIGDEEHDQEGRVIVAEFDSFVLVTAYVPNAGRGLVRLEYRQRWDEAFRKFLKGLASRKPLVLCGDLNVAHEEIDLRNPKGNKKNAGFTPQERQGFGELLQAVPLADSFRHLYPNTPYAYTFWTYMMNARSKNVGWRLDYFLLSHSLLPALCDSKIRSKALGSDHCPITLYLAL
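APE1 at 0.75 nM final was preincubated with compound 15 min at room temperature, then 50 nM double-stranded THF abasic-site substrate (5'-TAMRA/3'-BHQ-2) was added. Fluorescence (ex 525/em 598 nm) was read kinetically; third-minus-first read gave activity.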
PGK validate – qHTS for inhibitors of Phosphogylcerate Kinase: Hit Validation Screen; shares compounds with Pol kappa inh-1; TbPGK coupled GAPDH assay, Kinase-Glo luminescence; Potency, µM (series often up to 57.5 µM), for the others: top-dose activity change, negative = inhibition, usual class: inhibitors; 500 tested, 79% active; AID 686980, 2013; further: potency means the concentration at half of the fitted maximal effect; on the % scale 0 is the no-effect control and ±100 the full control effect; nearly all actives have a fitted effect of over 65% in size
Target sequence (P07378 whole entry, looked up): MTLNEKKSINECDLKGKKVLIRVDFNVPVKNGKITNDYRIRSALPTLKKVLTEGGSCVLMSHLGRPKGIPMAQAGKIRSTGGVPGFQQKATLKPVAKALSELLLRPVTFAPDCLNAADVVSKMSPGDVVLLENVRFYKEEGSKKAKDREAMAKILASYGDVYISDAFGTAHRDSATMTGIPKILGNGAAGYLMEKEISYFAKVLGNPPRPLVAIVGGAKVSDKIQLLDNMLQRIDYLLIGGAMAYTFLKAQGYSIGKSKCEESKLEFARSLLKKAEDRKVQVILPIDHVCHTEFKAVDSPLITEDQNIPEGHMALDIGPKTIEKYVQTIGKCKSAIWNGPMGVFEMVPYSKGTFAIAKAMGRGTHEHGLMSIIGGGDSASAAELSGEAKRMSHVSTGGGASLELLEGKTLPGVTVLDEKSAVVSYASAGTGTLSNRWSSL
Pol iota confirm – qHTS for Inhibitors of Polymerase Iota: Confirmatory Assay for Cherry-picked Compounds; Pol iota primer extension, TAMRA/BHQ fluorescence; AID 720496, 2013; shares compounds with Pol kappa inh-1; Potency, µM, actives largely listed as inhibitors; 1,500 tested, 77% active; further: potency means the concentration at half of the fitted maximal effect
GALK inh confirm – Confirmation Assay for Inhibitors of Human Galactokinase (GALK); shares compounds with Pol eta inh-1; purified GALK, Kinase-Glo ATP depletion luminescence; Potency, µM (top dose mostly 115 µM), for the others: top-dose activity, negative = inhibition, actives largely listed as inhibitors; 150 tested, 70% active; AID 2015, 2009
Redox cycling – Confirmatory Assay for Inhibitors of Human Galactokinase (GALK): Phenol-HRP redox assay counterscreen | shares compounds with Pol eta inh-1 | Phenol red-HRP H2O2 redox cycling, absorbance 600 nm | Potency, µM (doses to about 115 µM), inactives show at the top dose activity change, negative = H2O2 signal, hits mostly inhibitors | 150 tested, 40% active | AID 2035, 2009
HEK293 viability – Secondary Assay for Inhibitors of Human Galactokinase (GALK): HEK-293 Cell Viability Assay; shares compounds with Pol eta inh-1; HEK-293 viability, ATP luminescence (CellTiter-Glo), 24/48 h; Potency, µM (doses to about 46.1 µM), for inactives: at the top dose activity change, negative = cytotoxicity, hits mostly inhibitors; 170 tested, 10% active; AID 2547, 2010; further: potency means the concentration at half of the fitted maximal effect; on the % scale 0 is the no-effect control and ±100 the full control effect
Pol kappa inh-2 – qHTS for Inhibitors of Polymerase Kappa: Confirmatory Assay for Cherry-picked Compounds; shares compounds with Pol eta inh-1; purified Pol-kappa, fluorescent strand-displacement substrate; Potency, µM, hits mostly inhibitors; 920 tested, 76% active; further: potency means the concentration at half of the fitted maximal effect
Pol eta inh-2 – qHTS for Inhibitors of Polymerase Eta: Confirmatory Assay for Cherry-picked Compounds | shares compounds with Pol eta inh-1 | Pol eta primer extension, TAMRA/BHQ fluorescence, 10 min | Potency, µM, hits mostly inhibitors | 2,600 tested, 64% active | AID 720502, 2013; further: potency means the concentration at half of the fitted maximal effect
Active calls of the source: *; [ ] = another dose, or the depositor's remark. The call rests on the fitted dose curve; in most records, active means well fitted curve in the direction sought with a large enough effect; inconclusive means small, poorly fitted or top-dose-only effect, or another doubt; inactive means no such curve, though single readings can be large; an effect the other way counts as inactive or inconclusive.

How did O=C(O)c1ccc[nH]c1=S do in these assays?
Pol eta inh-1: -4%; POLB inh: 3%; POLI inh: inconclusive; L3MBTL1 block: -1%; Pol kappa inh-1: -18%; APE1 inh: 3%

What do the screens show for `O=C1NC(=O)N(Cc2ccccc2)C(=O)/C1=C\C=C\c1ccco1`?
Pol eta inh-1: 18µM*; POLB inh: 20µM*; POLI inh: 16µM*; Pol kappa inh-1: 35µM*; APE1 inh: inconclusive; Pol eta inh-2: 76*

What do the screens show for `COc1ccc(/C=C2\C(=O)NC(=S)N(C)C2=O)cc1C`?
Pol eta inh-1: 2.8µM*; POLB inh: 30%; POLI inh: inconclusive; L3MBTL1 block: 1%; Pol kappa inh-1: 50µM*; APE1 inh: 1%; PGK validate: 4.1µM*

How did OC1(c2ccc(Cl)cc2)CCN(Cc2c[nH]c3ccccc23)CC1 do in these assays?
Pol eta inh-1: 3%[57.1 µM]; POLB inh: 6%[57.1 µM]; POLI inh: -7%[58.9 µM]; Pol kappa inh-1: -1%[60.1 µM]; APE1 inh: 2%

What do the screens show for `Oc1ccc(C[C@H]2NCCc3cc(O)c(O)cc32)cc1O`?
Pol eta inh-1: -14%; POLB inh: 1%; POLI inh: 79µM*; Pol kappa inh-1: inconclusive; APE1 inh: 54%; Pol iota confirm: 21*

What do the screens show for `Cc1ccc(N2C(=O)NC(=O)/C(=C\c3cc(C)n(-c4cc(C(=O)O)cc(C(=O)O)c4)c3C)C2=O)cc1`?
Pol eta inh-1: 7.9µM*; POLB inh: -28%; POLI inh: 8.9µM*; Pol kappa inh-1: inconclusive; APE1 inh: -20%; PGK validate: inconclusive; Pol kappa inh-2: 17*; Pol eta inh-2: 38*

How did O=C(C1CCCN(Cc2ccc(Cl)cc2)C1)N1CCCCC1 (configuration not stated) do in these assays?
Pol eta inh-1: -22%; POLB inh: 4%; POLI inh: 41%; Pol kappa inh-1: -12%; APE1 inh: 14%

How did C=C(Cl)CCl do in these assays?
APE1 inh: 3%

Results for Cc1nc2c(=O)n(C)c(=O)nc-2n(C)n1 ?
Pol eta inh-1: 0.79µM*; POLB inh: inconclusive; POLI inh: -102%; L3MBTL1 block: 0.11µM*; Pol kappa inh-1: -13%; APE1 inh: -1%; PGK validate: 1.5µM*; Pol iota confirm: 1.5*; GALK inh confirm: 1.9µM*; Redox cycling: 0.94µM*; HEK293 viability: 10µM*; Pol eta inh-2: 4.3*

Results for CN1CC[C@@]2(C)c3cc(O)ccc3N(C)C2O1 (some centres not stated) ?
Pol eta inh-1: inconclusive; POLI inh: 25µM*; Pol kappa inh-1: -6%; APE1 inh: -5%; Pol iota confirm: 60*; Pol eta inh-2: inconclusive

Results for O=C1C(=O)c2ccccc2-c2ccccc21 ?
Pol eta inh-1: 2.5µM*; POLB inh: inconclusive; POLI inh: 0.71µM*; Pol kappa inh-1: -8%; APE1 inh: inconclusive; PGK validate: 4.1µM*; GALK inh confirm: 1.9µM*; Redox cycling: 0.84µM*; HEK293 viability: 7.1µM*

Results for Cn1ncc2c(NCc3ccco3)ncnc21 ?
POLI inh: inconclusive; Pol kappa inh-1: 11%

Results for Cc1ccc(/C=C2/C(=O)NC(=O)N(Cc3ccc(F)cc3)C2=O)o1 ?
POLB inh: 25%; APE1 inh: 14%

What do the screens show for `O=C(O)c1cn(Cc2ccccc2)nc1-c1ccccc1`?
Pol eta inh-1: -14%; POLB inh: 0%; POLI inh: 24%; L3MBTL1 block: 4%; Pol kappa inh-1: 5%; APE1 inh: 0%
